The whole screen tested about 85,000 compounds, of which about 440 (0.52%) showed an effect of 50% or more. The list comes from a sample in which strong results are over-represented; it also holds similar structures and randomly drawn compounds.
Test: In vitro enzyme assay to detect hydrolysis of chlorophenol red-beta-D-[…] directly proportional to the number of Toxoplasma stably expressing beta-galactosidase
Type: functional, organism-based, Toxoplasma gondii
Parameters: scale not given: in the data most compounds retested in dose-response had high values

Structure (SMILES)	Percent Effect (10 µM) [%]	Percent Effect (50 µM) [%]
COc1ccc(C(C)N(C)Cc2c(C(C)(C)C)[nH]c3ncccc23)cc1 (centres undefined)	-0.9197	
Cc1[nH]c2ccccc2c1-c1ccnc(NC[C@H](O)CO)n1	15.34	
Cn1cc(CN2CCn3cc(Cn4cccn4)nc3C2)cn1.O=C(O)C(F)(F)F	96.45	
CCN1C[C@H]2CCN(C(=O)NC3CCCC3)CC[C@H]2S1(=O)=O	-4.304	
COc1ccc2ccccc2c1CNCC1CCS(=O)(=O)C1.Cl (centres undefined)	-11.16	
COCC(N)c1ccccc1 (centres undefined)		3.787
CCN1CCCN(c2ccccn2)CC1		3.404
CC(C)OCCN1CCC(O)CC1		2.889
O=C(OCC(F)(F)F)c1cccnc1		-11.21
Cn1cc(CN)c(C(F)(F)F)n1		98.21
CCN1CCC(CNC(=O)c2nc(C)c[nH]2)CC1		-1.833
NC(=O)C(Cc1ccccc1)NS(=O)(=O)Cc1ccccc1F (centres undefined)	-5.639	
Cc1cncc(C(N)=O)c1		97.16
CNC(=O)CN(C)C(=O)CCc1ccc(Br)cc1F		0.9597
NC1CCN(C(=O)Nc2ccccc2)C1 (centres undefined)		93.84
NCCNc1nc2ccccc2s1		19.92
NS(=O)(=O)c1ccc2c(c1)N(CC(=O)NC1CC1)CC2		3.074
CCN1CCCC1CNC(=O)c1cccc(OC)c1 (centres undefined)		4.98
Cc1ccccc1-c1nnn(CC(O)CC(F)(F)F)n1 (centres undefined)		-8.034
CC(=O)Nc1ccc(C(C)N)cc1 (centres undefined)		-11.91
COc1cccc(N2CCC(CNCc3cccc(C#N)c3)C2)c1 (centres undefined)	-3.388	
Cn1cc([C@@H]2OCCC[C@H]2CN)cn1		1.285
CNS(=O)(=O)c1ccc(C(=O)NCC(C)(C)N(C)C)o1		-2.111
O=C(NCc1nc(C2CC2)no1)Nc1nncs1		96.18

Structure (SMILES)	Percent Effect (10 µM) [%]	Percent Effect (50 µM) [%]
COc1ccc(CSc2nnc(N)[nH]2)c(Cl)c1		2.455
COCCN(CCC#N)S(=O)(=O)c1ncn(C)c1Cl		2.241
CCS(=O)(=O)CCNC1CCN(c2nc3ccc(Cl)cc3s2)CC1	6.923	
CCN(CC)C(=O)c1nnn(Cc2ccccc2)c1OC	-3.108	
Cc1ccc(C(CCNCCN(C)C)C2CCOC(C)(C)C2)cc1.O=C(O)C(=O)O (centres undefined)	5.223	
CC(=O)c1ccc(Br)o1		1.756
O=C(NCC1(O)CCNC1)c1ccc(F)c(O)c1 (centres undefined)		-8.112
CC(C)(C)c1ccc(-n2ncc3c2CCCC3N)cc1 (centres undefined)	50.93	
COCCNC(=O)c1cc2cc(C)ccc2n1C		2.035
COCc1[nH][nH]c(=O)c1CCN		-30.62
CC(C)(NC(=O)c1ccc(-c2ccc(F)cc2)s1)C(N)=O	16.31	
Cc1cc(C(=O)NCCc2noc(C3CC3)n2)[nH]n1		12.77
CC(CO)N(C)C(=O)c1cccc2cc[nH]c12 (centres undefined)		3.789
CCOCCCNc1nc2c(s1)c(C)nn2C	-0.8738	
Cc1cc(C)n(CC2CN(CC3CCCC3)CCO2)n1 (centres undefined)	-2.525	
Cc1ncc(CN2CCOC(c3ccc(-c4ccccc4F)cn3)C2)s1 (centres undefined)	56.75	
Cc1cc(CN(C)C(=O)c2cnn(C)c2C)no1		-0.6579
CNCC1CCN(C(=O)Nc2ccccc2)CC1		-5.234
O=C(Nc1cccc(F)c1)C1CCCN1 (centres undefined)		7.876
COc1cc(Br)ccc1CCCNC(=O)C(C)O (centres undefined)		0.2477
Cc1cc(=O)cc(C(=O)NCCC(C)n2ccnc2)o1 (centres undefined)		85.97
CN(Cc1cc2cc(F)ccc2[nH]1)c1cc(C2CCCNC2)ncn1 (centres undefined)	38.81	
CC(C)c1ccc(C(CN)N2CCc3sccc3C2)cc1 (centres undefined)	87.38	
NC1CSc2ccccc21 (centres undefined)		16.15

Structure (SMILES)	Percent Effect (10 µM) [%]	Percent Effect (50 µM) [%]
CCSc1cc(CN)ccn1		-10.09
Cc1ccc(CN(CCCn2ccnc2)Cc2c[nH]nc2C(C)(C)C)s1.O=C(O)CC(O)(CC(=O)O)C(=O)O	-5.969	
O=C(NCCSCc1ccco1)c1cccnc1O		-3.309
COc1ccc(C)cc1NC(=O)Cn1ccnc1		17.12
Oc1cc(C2CCCN(Cc3cccs3)C2)nc(-c2ccccn2)n1 (centres undefined)	33.79	
CC(=O)Nc1ncc(S(=O)(=O)Nc2cccc(O)c2)s1	62.29	
CC(c1ccccc1)n1c(SCC(=O)O)nnc1-c1ccccc1Cl (centres undefined)	-2.501	
CC(=O)Nc1ncc(S(=O)(=O)Nc2ccc3c(c2)OCCO3)s1	68.62	
Cc1ccc(F)cc1S(=O)(=O)N1CCN[C@H](C)C1		-0.3006
CC(=O)Nc1cc(C2CC2)nn1-c1nc(C)c(C)c(=O)[nH]1	-13.24	
COCCC1(CO)CCCN(CC(N)=O)C1 (centres undefined)		0.1422
CCc1cccc(NC(=O)C2CCCN(C(C)=O)C2)c1 (centres undefined)		4.153
Nc1nc(O)cc(N2CCC(c3cc(Cc4ccccc4)n[nH]3)CC2)n1	2.428	
CCn1ncnc1C(C)NC(=O)c1cc(Cl)ccc1F (centres undefined)		1.166
Cc1cccnc1[C@]1(O)CC[C@H]2CN(Cc3cccc(Cl)c3Cl)C[C@H]21.O=C(O)CC(O)(CC(=O)O)C(=O)O	10.13	
O=C(NCCNc1ncccn1)C1CC(=O)N(Cc2ccccn2)C1 (centres undefined)	66.32	
CC1COc2ccccc2N1CC(N)=O (centres undefined)		-5.521
Cc1noc(C)c1S(=O)(=O)N1CC[S+]([O-])C(C)(C)C1 (centres undefined)		-20.3
Cc1[nH]ncc1C(=O)NCCCSCC(C)C		11.62
CCN(CC)CCNc1nc(C(C)C)nc2c(C)nn(CC)c12	58.79	
CNc1nnc(SCc2ncc(C)o2)s1		-1.305
O=C(c1ccc(-c2ccc(O)nc2)s1)N1CCCCC1	53	
N#Cc1ccc(S(=O)(=O)N2CCCO2)c(Cl)c1		6.897
NCc1ccc(CO)cc1		0.7244

Structure (SMILES)	Percent Effect (10 µM) [%]	Percent Effect (50 µM) [%]
Cc1noc(C)c1CCCNC(=O)Nc1ccc2c(c1)CC(=O)N2	-25.73	
COc1ccc(CCNC(=O)NCCCC(N)=O)cc1		98.98
O=C(Nc1cnccn1)c1ccc(F)cn1		3.391
Cc1nn(C)c(C)c1CN(C)C(=O)c1cc(C(F)(F)F)n(C)n1	12.73	
COc1ccc(C(C)N(C)Cc2c(C(C)C)[nH]c3ncccc23)cc1 (centres undefined)	-0.3537	
CN(C)[C@@H]1CN(C(=O)c2cccn2C)C[C@H]1CO		-4.756
CCc1nc(C2CCCN2CC(=O)NCCc2ccsc2)no1 (centres undefined)	89.95	
COCc1nn(CC(=O)c2cc(F)ccc2F)c(=O)o1		53.45
CN(C)CCNCCC(c1ccccc1)C1CCOC(C)(C)C1.O=C(O)C(=O)O (centres undefined)	-5.061	
CS(=O)(=O)N[C@H]1CN(c2ccncc2F)C[C@@H]1C1CC1		3.462
O=C1CCCCN1Cn1cnc2c(Br)cccc2c1=O		-5.958
Cc1cncc(C(=O)N2CCCCC2c2nc[nH]n2)c1 (centres undefined)	2.456	
Cc1noc(NC(=O)c2ccc(OC(F)(F)F)cc2)n1	62.71	
Cc1cc(NCCO)nc(N2CCC(Cc3ccccc3)CC2)c1C#N.O=C(O)C(=O)O	62.98	
Cc1oc(-c2ccccc2F)nc1C(=O)N(C)C		-3.464
Cn1cc(NC(=O)CSc2nccn2C)cn1		23.13
Cc1cc(C)n(CCC(=O)NCc2ccccn2)n1		-3.878
Cl.NC1CCc2nc(-c3ccncc3)nc(Nc3cccc(F)c3)c2C1 (centres undefined)	92.97	
C[C@@H]1CN(C(=O)c2ccccc2C#N)C[C@]1(C)O		10.95
Cc1c(Cl)cccc1NC(=O)CSc1nnc[nH]1		-6.056
CCCc1ccc(C(=O)N2CCC(N)CC2)cc1		-1.427
Cc1nn(C)c(C)c1NC(=O)N1CCSCC1		-12.54
Cc1nc(C2(O)CCCNCC2)sc1CCOc1ccc(F)c(F)c1.Cl (centres undefined)	36.46	
Cc1nnc(SCC(=O)C(C)(C)C)[nH]1		12.7

Structure (SMILES)	Percent Effect (10 µM) [%]	Percent Effect (50 µM) [%]
Cc1cc(C)n(CCC(=O)NC2C=CS(=O)(=O)C2)n1 (centres undefined)		-3.643
CN(C)C(=O)c1ccc(Oc2ncccn2)cc1		-3.725
CCCC(=O)N1CCN(C(=O)NCC)CC1		54.38
CCS(=O)(=O)NCCNCc1ccc(Cl)cc1F		-9.661
CCc1nc(Nc2cccc(C(=O)NC)c2)c2c(n1)c(C)nn2CC	63.37	
Cc1nnc(SCCNC(=O)CC2C=CS(=O)(=O)C2)s1 (centres undefined)		45.65
CC(=O)Nc1ncc(S(=O)(=O)N2CCN(C3CCCCC3)CC2)s1	-4.699	
COCCN(CCOC)CC(=O)N(C)C		56.58
CC(C)(C)OC(=O)NCc1cc(C(N)=O)co1		-10.17
C1CC(COCCc2noc(C3CNC3)n2)CCO1		31.48
CCN1C[C@H](NC(=O)c2cccn2C(C)C)[C@@H](OC)C1		-5.083
O=C(CSc1nnc(-c2ccccc2F)o1)NC1CC1		-13.11
CS(=O)(=O)CCN1CCC(C(N)=O)CC1		50.58
CCc1nccn1CCNC(=O)Cn1nc(C)cc1N		0.7856
O=C(CC1CSCCN1)NCCc1ccc(F)cc1F (centres undefined)		0.8144
CC(C(=O)Nc1nccs1)N1CCc2nn(C)c(=O)cc2C1 (centres undefined)	7.43	
O=C(CCN1C(=O)CCC1=O)OCCc1cccs1		-8.658
CCN1CC2(CC1=O)CN(Cc1cccs1)CCN(C(=O)C(C)C)C2 (centres undefined)	-4.777	
Cc1cnccc1NCCNC(=O)Cc1ccccn1		-14.36
CCc1nnc(NC(=O)c2ccc(S(=O)(=O)NC)o2)s1		-1.635
CCOCCCNC(=O)c1nnn(Cc2ccccc2)c1OC	43.16	
CNCC(=O)Nc1ccc(C)cc1C(=O)N(C)C		-7.454
CC1(c2ccccc2)CCCN(Cc2cncn2C2CC2)C1 (centres undefined)	20.67	

— ChEMBL document CHEMBL3988442, “University of Dundee, Small-Polar-MMV Screening Library” (2021)
